PGC1a acetyl inh: modulators of PGC1a acetylation; U2OS PGC1a acetylation, AlphaScreen anti-acetyl-lysine; with virally co-expressed GCN5 acetyltransferase; inhibition, % at 15.6 µM; 350,000 compounds, 0.17% hits; AID 651687;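 active = every replicate shows inhibition of at least 40%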;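 note: 0% = neutral control wells and 100% = positive control wells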
DENV2 CPE rescue: DENV2-induced cell death inhibition. DENV2-infected cells, cytopathic effect rescue, plate reader. CPE inhibition, % at 9.99 µM. 350,000 compounds, 1.7% hits; in the data active = CPE inhibition above about 20%, passing the limit was not always enough; tested in BHK-21 cells;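 note: 0% = median of neutral control wells and 100% = median of positive control wells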
PvdQ acylase: blocks Pseudomonas aeruginosa PvdQ acylase activity; purified PvdQ acylase, fluorescence plate reader; inhibition, % at 10 µM; 340,000 compounds, 0.063% hits; in the data active = inhibition above about 30%, passing the limit was not always enough;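 note: 0% = vehicle neutral wells and 100% = reference inhibitor wells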
Statin myotox sup: suppression of simvastatin myotoxicity; 330,000 compounds, 0.78% hits; rescue of ATP level, % at 7.49 µM; C2C12 myotubes + simvastatin, ATP luminescence, 48 h; scaled: DMSO 0, geranylgeraniol control 100; AID 602340;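 active = mean ATP rescue above about 67%, or every replicate alone reaching that limit, limit read from the data, passing the limit was not always enough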;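 note: myotubes were challenged with 10 µM simvastatin during compound exposure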
miR-122 sensor: inhibitors of miR-122 in Huh7 cells; Huh7 miR-122 Renilla luciferase sensor, 48 h; neutral wells = 0, positive control = 100; activation (reporter increase), % at 12.5 µM; 340,000 compounds, 0.3% hits;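 active = mean replicate activation score at least 90 and every replicate individually at or above 90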;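 note: higher luciferase means less miR-122 activity so hits act as miR-122 inhibitors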
Active calls of the source: *; ? = inconclusive; / = no result shown; ! = not confirmed by another sample; [ ] = another dose, or the depositor's remark. Hits are enriched below; roughly 2.2% of the tested compounds scored in any of these assays.

SMILES	PGC1a acetyl inh	DENV2 CPE rescue	PvdQ acylase	Statin myotox sup	miR-122 sensor
Cc1oc2cc(O)cc(C)c2c(=O)c1-c1cnn(-c2ccccc2)c1	0	/	-4	89*	-9
CCCN1CCN(CCCNC(=O)c2ccc3nc(N4CCC(C)CC4)sc3c2)CC1	-6	-7	-6	-10	-13
N#C[C@H]1[C@@H](c2ccc(C#Cc3ccccc3F)cc2)[C@@H](CO)N1C(=O)C1CCCC1	/	33*	/	/	/
Cc1ccc(NC(=S)NCc2ccc(F)cc2)cc1	-1	1	-16	1	106*
CCOc1ccc(N(CC(=O)Nc2ccccc2OC)S(=O)(=O)c2ccccc2)cc1	88*	-4	-17	-22	28
C[C@@H]1CN([C@@H](C)CO)C(=O)c2cccc(NC(=O)Nc3ccc(C(F)(F)F)cc3)c2O[C@@H]1CN(C)S(=O)(=O)c1ccc(Cl)cc1	2	11	/	56	-11[16.7 µM]
CC=Cc1ccc2n(c1=O)C[C@@H]1[C@@H](CO)[C@H](C(=O)NCCC)[C@H]2N1C(=O)c1ccncc1 (mixture of isomers)	0	?	/	/	/
CN(C)C(=O)c1ccc(-c2ccccc2[C@@H]2[C@H](C#N)N(C(=O)C3CCC3)[C@H]2CO)cc1	5	2	/	/	/
C[C@@H]1CN([C@H](C)CO)C(=O)Cc2cc(NS(=O)(=O)c3ccc(Cl)cc3)ccc2O[C@H]1CN(C)C(=O)NC1CCCCC1	-3	37*	/	-9	3[16.7 µM]
C/C(=N\NC(=O)c1cc(C)[nH]n1)c1ccc(-c2ccccc2)cc1	79*	1	-6	-76	-3
CCCCNC(=O)C1(C)CCN1C(=O)c1cncc(Br)c1 (centres undefined)	/	86*	/	-7	-9
Cc1ccccc1S(=O)(=O)N[C@@H]1CC[C@@H](CCn2cc(Cc3ccccc3)nn2)O[C@@H]1CO	1	-1	/	-6	/
CNc1ccccc1C(=O)OCC(=O)c1ccc(F)cc1	/	0	4	/	/
C[C@H](CO)N1C[C@H](C)[C@@H](CN(C)Cc2ccncc2)Oc2ncc(-c3ccc(C#N)cc3)cc2C1=O	12	17	/	-2	0[16.7 µM]
C[C@@H]1CCCCO[C@@H](CN(C)S(=O)(=O)c2cn(C)cn2)[C@H](C)CN([C@@H](C)CO)C(=O)c2cc(N(C)C)ccc2O1	-6	53*	/	21	7[16.7 µM]
Cc1cccc(CNc2ncnc3ccc(-c4ccoc4)cc23)c1	30	-3	-16	56	7
Cc1cc(Nc2c(C)n(C)n(-c3ccccc3)c2=O)n2c(nc3ccccc32)c1C#N	12	/	-17	-8	-7
CO[C@@H]1CN(C)C(=O)c2ccc(NC(=O)C3CC3)cc2OC[C@@H](C)N(CCC(F)(F)F)C[C@@H]1C	/	2	/	7	-2[16.7 µM]
COc1ccc(NC(=O)N(C)C[C@H]2Oc3ncc(C#CC(C)C)cc3C(=O)N([C@@H](C)CO)C[C@H]2C)cc1	19	39*	/	-7	6[16.7 µM]
COc1cccc(NS(=O)(=O)c2c(C)cc(C)cc2C)c1	-33	/	-7	3	399*
C[C@@H]1CN([C@H](C)CO)C(=O)c2cc(NC(=O)Cn3cnnn3)ccc2O[C@H]1CN(C)Cc1ccc(-c2ccccc2)cc1	-10	3	/	10	-6[16.7 µM]
S=C1NCCN1CC1CCN(CC2CCCC2)CC1	/	6	-14	0	/
S=C(NCc1ccncc1)Nc1ccc(Cl)c(Cl)c1	-4	/	-16	/	14
COc1ccc(S(=O)(=O)Nc2ccc3c(c2)C(=O)N([C@H](C)CO)C[C@@H](C)[C@H](CN(C)S(=O)(=O)c2cn(C)cn2)OCCCC[C@@H](C)O3)cc1	12	7	/	/	1[16.7 µM]
Cc1ccc(C)c(S(=O)(=O)Nc2ccc(C(=O)N3CCCCC3)cc2)c1	-8	-5	7	0	109*
SMILES	PGC1a acetyl inh	DENV2 CPE rescue	PvdQ acylase	Statin myotox sup	miR-122 sensor
CCC(=O)Nc1ccc2c(c1)C(=O)N(C)[C@H]1CC[C@H](CC(=O)N[C@H](C)c3ccccc3)O[C@@H]1CO2	-10	-8	/	/	/
COc1cccc(C#Cc2ccc([C@H]3[C@H](CO)N4C(=O)CN(S(=O)(=O)c5ccccc5C)C[C@@H]34)cc2)c1	-24	-5	/	/	/
O=C(O)CCCCCCCCc1cn(CCc2c[nH]c3ccccc23)nn1	-4	21*	-2	/	0
CNC(=O)C1=C[C@H](c2ccc(C(=O)OC)cc2)C[C@H](OCCCCO)O1	9	-1	/	/	/
COc1ccc(-n2c(SCC(=O)Nc3ccc4c(c3)OCO4)nc3ccccc3c2=O)cc1	-4	/	-14	118*	-6
CN1c2ccc(-c3cccc(F)c3)cc2[C@@H]2[C@@H](CCN2C(=O)Cc2cccnc2)[C@H]1CO	-5	-1	/	-5	-6[16.7 µM]
C[C@@H]1CCCCO[C@@H](CN(C)S(=O)(=O)c2ccc(Cl)cc2)[C@@H](C)CN([C@@H](C)CO)C(=O)c2cc(NC(=O)Nc3ccc(F)cc3)ccc2O1	0	29*	/	/	3[16.7 µM]
O=[N+]([O-])c1ccccc1/C=C/CN1CCN(Cc2ccc3c(c2)OCO3)CC1	-11	47*	8	1	3
O=C(C[C@@H]1CC[C@H](NC(=O)c2ccc(F)cc2)[C@H](CO)O1)NCCc1ccccc1	11	?	/	-11	-19[16.7 µM]
CCC(=O)Nc1ccc2c(c1)OC[C@H](C)N(CC1CCCCC1)C[C@H](C)[C@H](OC)CN(C)C2=O	10	/	/	-8	0[16.7 µM]
COc1cc(NC(=O)c2nccn2C)cc(C(=O)Nc2cccc(C(F)(F)F)c2)c1	/	110*!	1	-18	1
C[C@@H]1CN([C@H](C)CO)C(=O)c2cc(-c3cccc(F)c3)cnc2O[C@H]1CN(C)Cc1ccccn1	5	-4	/	2	0[16.7 µM]
O=C(Cc1ccccc1)N1CC(=O)N2[C@H](CO)[C@@H](c3ccc(-c4ccccc4)cc3)[C@@H]2C1	8	4	/	/	/
C[C@@H]1CCCCO[C@@H](CN(C)C(=O)Nc2ccc(F)cc2)[C@@H](C)CN([C@H](C)CO)C(=O)c2cc(N(C)C)ccc2O1	-3	0	/	-31	-3[16.7 µM]
O=C(Cc1ccccc1)N1CC[C@H]2[C@H](CO)Nc3ccc(-c4cccc(F)c4)cc3[C@H]21	-2	-4	/	26	-6[16.7 µM]
COc1ccc(CN(C)C[C@@H]2Oc3ccc(NS(=O)(=O)c4ccc(F)cc4)cc3CC(=O)N([C@H](C)CO)C[C@@H]2C)cc1	6	23*	/	18	0[16.7 µM]
O=C(C1CCCCC1)N1CC(=O)N2[C@H](CO)[C@H](c3ccc(C#CCc4ccccc4)cc3)[C@H]2C1	-15	25*	/	/	/
CN1CCN(Cc2cc(Cl)c3cccnc3c2OC(=O)c2cccs2)CC1	/	/	-14	/	5
C[C@@H]1CN([C@@H](C)CO)C(=O)c2cc(C#CC(C)(C)O)cnc2O[C@@H]1CN(C)Cc1cncnc1	11	23*	/	0	23[16.7 µM]
CCc1c(C(=O)NCc2ccccc2Cl)[nH]c(C)c1C(C)=O	15	/	-14	28	118*
C[C@H](CO)N1C[C@H](C)[C@@H](CN(C)Cc2ccc(Cl)c(Cl)c2)Oc2c(NC(=O)c3ccncc3)cccc2C1=O	-14	-2	-10	14	106*![16.7 µM]
